Dicer processing – inhibitors of Dicer pre-microRNA processing, primary screen, biochemical, cat-ELCCA, chemiluminescence; cat-ELCCA pre-miR-21 Dicer processing; stronger effect = higher value; AID 1347074, 2019; Endoribonuclease Dicer (Homo sapiens), Q9UPY3; z-score at 25 µM; 6% of 47,000 active; in the data active means z-score above about 3, passing the limit was not always enough;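 further: higher signal means more uncleaved substrate so more Dicer inhibition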
Numbers stand for hits. The entries come from a sample that favours hits as a whole.

Screening CS(=O)(=N/C=C(\C#N)S(=O)(=O)c1ccccn1)c1ccc(Cl)cc1 (stereo not given) returned Dicer processing inactive.
For CCOC(=O)c1nnn(Cc2ccccc2)c1N the results were Dicer processing inactive.
`CC(=O)n1c2ccccc2c2nc(Nc3ccccc3)sc21` gave Dicer processing inactive.
Nc1sc(-c2ccccc2)cc1-c1n[nH]c(=S)n1Cc1ccccc1 was read as Dicer processing inactive.
For CCCN=c1ssc(=O)n1CCC the results were Dicer processing inactive.
For Brc1ccc2c(c1)C1CC(c3ccco3)=NN1C(c1ccccc1)O2 (stereo not given) the results were Dicer processing 5.71.
`CCOC(=O)C(CC)Oc1ccc2c(=O)c(-c3ccc(Cl)cc3)coc2c1` (stereo not given) gave Dicer processing inactive.
For Cc1ccc2oc(-c3cccc(N)c3)nc2c1 the results were Dicer processing inactive.
`O=C1CCC(=O)N1CNc1cc(C(F)(F)F)cc(C(F)(F)F)c1` gave Dicer processing 3.85.
For COc1ccccc1OCCN1CCN(C)CC1 the results were Dicer processing 4.8.
Screening c1ccc(Cn2c(NCc3ccco3)nc3ccccc32)cc1 returned Dicer processing 3.7.
Screening COC(=O)c1cc(-c2ccc(Cl)cc2)no1 returned Dicer processing inactive.
For CCN1C(=O)C2(/C(=C(/O)c3ccccc3)C(=O)C(=O)N2CCN2CCOCC2)c2ccccc21 (stereo not given) the results were Dicer processing inactive.
For c1ccc(-c2nc(Nc3ccc4c(c3)OCCO4)c3ccccc3n2)cc1 the results were Dicer processing 5.4.
Screening Cc1onc(-c2c(Cl)cccc2Cl)c1NC(=O)N(C)/N=C/c1c(Cl)cccc1Cl returned Dicer processing inactive.
`O=C(O)c1cnc2sc3ccccc3n2c1=O` gave Dicer processing inactive.
CCOC(=O)CCC(=O)c1c(C)oc2ccc(OC)cc12 was read as Dicer processing 3.1.
Cc1nnc(SCc2nc(-c3ccc(Cl)cc3)no2)n1-c1ccccc1 was read as Dicer processing inactive.
`O=C(Nc1ccc2c(c1)OCCO2)Nc1nnc(C2CC2)s1` gave Dicer processing inactive.
Screening COc1ccccc1-n1c(SCC(N)=O)nc2c(c1=O)C1(CCCCC1)Cc1ccccc1-2 returned Dicer processing 3.2.
For O=C1CCC(=O)N1CNc1c(F)cccc1F the results were Dicer processing inactive.
Screening Oc1ccc(-c2csc(Nc3ccccn3)n2)cc1 returned Dicer processing inactive.
Screening Cc1ccc(C(=O)CC2(O)C(=O)N(CCc3ccccc3)c3ccc(Br)cc32)o1 (stereo not given) returned Dicer processing inactive.
`CCN1CCN(Cc2c(C)[nH]c3ccc(C)cc3c2=O)CC1` gave Dicer processing inactive.
CCOC(=O)c1sc2nc(C)cc(C)c2c1N was read as Dicer processing inactive.
Cc1nn2c(c1-c1ccccc1)N=C(c1ccco1)CC2c1ccco1 (stereo not given) was read as Dicer processing 3.31.
Screening COC(=O)c1cccc(Nc2nc(-c3cccnc3)nc3ccccc23)c1 returned Dicer processing inactive.
`O=C(Nc1ccc2c(c1)OCO2)c1cnn2c(C(F)(F)F)cc(-c3ccco3)nc12` gave Dicer processing inactive.
`Cc1nc(-c2ccc(S(=O)(=O)NCCCN)s2)cs1` gave Dicer processing inactive.
`COc1cc(C2c3c(oc4cc(C)c(C)cc4c3=O)C(=O)N2CCCN(C)C)ccc1OCC(C)C` (stereo not given) gave Dicer processing inactive.
Screening CC1(C)C=Cc2cc(/C(N)=N/O)ccc2O1 returned Dicer processing inactive.
C=CCN1C(=O)C(O)(CC(=O)c2ccc(CC)cc2)c2cc(Br)ccc21 (stereo not given) was read as Dicer processing inactive.
`Cc1ccc2oc3c(c(=O)c2c1)C(c1cccc(O)c1)N(Cc1ccc2c(c1)OCO2)C3=O` (stereo not given) gave Dicer processing inactive.
For COc1ccc(CNCc2cc(Br)ccc2OC)cc1 the results were Dicer processing inactive.
Cc1ccc(S(=O)(=O)N2CN3CN(C2)CN(S(=O)(=O)c2ccc(C)cc2)C3)cc1 was read as Dicer processing inactive.
Cc1ccc(-c2noc(CSc3nc(N)cc(=O)[nH]3)n2)cc1 was read as Dicer processing inactive.
Screening O=C(CSc1ccccc1)Nc1ncn[nH]1 returned Dicer processing inactive.
For c1ccc2c(c1)N=C(NNC1=Nc3ccccc3SC1)CS2 the results were Dicer processing 3.83.
For COC(=O)c1sc(SC)c2c1CC(C)(C)C/C2=N\OC(=O)Nc1ccccc1 the results were Dicer processing inactive.
For CN(C)c1ccc(-c2nc3cc(N)ccc3o2)cc1 the results were Dicer processing 3.4.
Screening COc1ccc(/C=C2\N=C(SC)SC2=O)cc1Br returned Dicer processing inactive.

High-throughput results (PubChem)
